Tested on: Vero E6 infected with SARS-CoV-2
Experiment: inhibition of SARS-CoV-2 cytopathic effect; higher = more antiviral protection, active = above 15
Conditions: 48 h

Measured: inhibition of SARS-CoV-2 cytopathic effect

NNC(=O)c1ccncc1 [isoniazid]
inactive: 1 nM -3.24% | 8.33 nM 0.31% | 100 nM 0.58% | 833.33 nM 3.21% | 10000 nM -1.15%

CCn1cc(C(=O)O)c(=O)c2ccc(-c3ccncc3)cc21 [rosoxacin]
inactive: 1 nM -1.03% | 8.33 nM -0.12% | 100 nM -1.66% | 833.33 nM -2.14% | 10000 nM 3.73%

NCCNCCNCCN [trientine]
inactive: 1 nM -0.43% | 8.33 nM 2.23% | 100 nM 1.04% | 833.33 nM 2.74% | 10000 nM -1.84%

C[N+](C)(C)CCCCCNCC12CC3CC(CC(C3)C1)C2
inactive: 1 nM -4.72% | 8.33 nM -5.14% | 100 nM -6.53% | 833.33 nM -6.39% | 10000 nM -4.67%

COC1=C[C@@H]2[C@@H]3Cc4ccc(OC)c(O)c4[C@]2(CCN3C)CC1=O [sinomenine]
inactive: 1 nM -1.85% | 8.33 nM 0.19% | 100 nM -1.8% | 833.33 nM 2.51% | 10000 nM 0.68%

CC[N+](C)(CC)CCOC(=O)C(O)(c1ccccc1)C1CCCCC1 (stereo not given) [oxyphenonium]
inactive: 1 nM -1.8% | 8.33 nM -1.33% | 100 nM -2.81% | 833.33 nM 0.58% | 10000 nM -1.5%

C[C@H](NC(=O)Cc1cc(F)cc(F)c1)C(=O)N[C@@H]1C(=O)N(C)c2ccccc2-c2ccccc21
inactive: 1 nM -2.68% | 8.33 nM -3.21% | 100 nM -6.27% | 833.33 nM -7.86% | 10000 nM -8.97%

C#Cc1cccc2c1c(C(=O)c1ccc(Cn3c(C)nc4cnccc43)c(F)c1)cn2C(=O)N(C)C
inactive: 1 nM -0.44% | 8.33 nM -1.26% | 100 nM 0.63% | 833.33 nM -0.09% | 10000 nM -1.98%

CCS(=O)(=O)N(C)[C@H]1c2cc(C#N)ccc2OC(C)(C)[C@@H]1O [chromanol-293B-(-)-[3R,4S]]
inactive: 1 nM 0.15% | 8.33 nM -2.19% | 100 nM 0.8% | 833.33 nM 1.12% | 10000 nM -1.64%

CN1Cc2c(N)cccc2C(c2ccccc2)C1 (stereo not given) [nomifensine]
inactive: 1 nM 0.22% | 8.33 nM 1.01% | 100 nM 2.41% | 833.33 nM 1.13% | 10000 nM 0.73%

CCCCCCCCCCCCCCCCCCCCCCCCCCCCO [1-octacosanol]
inactive: 1 nM 1.47% | 8.33 nM 3.47% | 100 nM 4.36% | 833.33 nM -0.37% | 10000 nM 1.08%

CN(c1ccccc1CNc1nc(Nc2ccc3c(c2)CC(=O)N3)ncc1C(F)(F)F)S(C)(=O)=O
inactive: 1 nM -0.17% | 8.33 nM -0.35% | 100 nM -2.19% | 833.33 nM -5.19% | 10000 nM -15.4%

O=C(O)c1ccccc1O [salicylic-acid]
inactive: 1 nM 1.59% | 8.33 nM -5.54% | 100 nM -2.37% | 833.33 nM 0.26% | 10000 nM 1.57%

Cc1ccc(OC[C@@H](O)[C@H](C)NC(C)C)c2c1CCC2 (racemic)
inactive: 1 nM -1.05% | 8.33 nM -1.6% | 100 nM -1.43% | 833.33 nM -0.36% | 10000 nM -1.51%

NC(=O)c1cccc(-c2cccc(OC(=O)NC3CCCCC3)c2)c1
inactive: 1 nM 1.14% | 8.33 nM 3.25% | 100 nM 1.96% | 833.33 nM 1.41% | 10000 nM 1.6%

CC[C@@]1(O)C(=O)OCc2c1cc1n(c2=O)Cc2cc3cc(O)ccc3nc2-1 [10-hydroxycamptothecin]
inactive: 1 nM -0.65% | 8.33 nM -0.13% | 100 nM -3.85% | 833.33 nM -12.8% | 10000 nM -13.8%

O=[N+]([O-])/N=C1\NCCN1Cc1ccc(Cl)nc1 [imidacloprid]
inactive: 1 nM 0.83% | 8.33 nM 5.02% | 100 nM 6.8% | 833.33 nM 5.42% | 10000 nM 3.01%

NC(=O)OCC(O)COc1ccc(Cl)cc1 (stereo not given) [chlorphensin-carbamate]
inactive: 1 nM 2.19% | 8.33 nM -1.72% | 100 nM 1.24% | 833.33 nM 2.98% | 10000 nM 4.44%

O=c1oc2cc(O)ccc2s1 [tioxolone]
inactive: 1 nM 1.22% | 8.33 nM -2.55% | 100 nM -0.43% | 833.33 nM -1.44% | 10000 nM -1.5%

C[C@H]1COC2=C1C(=O)C(=O)c1c2ccc2c1CCCC2(C)C [cryptotanshinone]
inactive: 1 nM 1.45% | 8.33 nM 0.55% | 100 nM 2.85% | 833.33 nM -1.89% | 10000 nM -2.92%

CCS(=O)(=O)c1cccc(-c2cc(C(=O)NC3CCN(C)CC3)c(C)c3[nH]c4ncc(C)cc4c23)c1
inactive: 1 nM 3.23% | 8.33 nM 0.63% | 100 nM 1.19% | 833.33 nM -0.44% | 10000 nM -2.17%

Cc1ccc(S(=O)(=O)n2c(N)nc3ccccc32)cc1
inactive: 1 nM -0.51% | 8.33 nM -0.92% | 100 nM -2.91% | 833.33 nM -2.7% | 10000 nM -0.17%

CCOc1ccn(-c2ccc(F)cc2)c(=O)c1C(=O)Nc1ccc(Oc2ccnc(N)c2Cl)c(F)c1
inactive: 1 nM 2.67% | 8.33 nM 1.32% | 100 nM -5.33% | 833.33 nM 2.11% | 10000 nM -3.09%

O=[N+]([O-])c1cn2c(n1)OC[C@@H](OCc1ccc(OC(F)(F)F)cc1)C2 [pretomanid]
inactive: 1 nM 0.26% | 8.33 nM 0.54% | 100 nM -0.43% | 833.33 nM -0.88% | 10000 nM 0.65%

COc1cc(N)c(Cl)cc1C(=O)OCCN1CCCCC1
inactive: 1 nM 2.34% | 8.33 nM 2.09% | 100 nM 1.8% | 833.33 nM 1.01% | 10000 nM 2.59%

COCCCC/C(=N\OCCN)c1ccc(C(F)(F)F)cc1 [fluvoxamine]
inactive: 1 nM 6.3% | 8.33 nM 3.03% | 100 nM -1.16% | 833.33 nM -0.69% | 10000 nM -6.73%

CCCCCCCCCCCCCCCC(=O)O[C@@H]1[C@@H](O)[C@@H](O)[C@@H]([C@H](NC(=O)[C@@H]2C[C@@H](CCC)CN2C)[C@H](C)Cl)O[C@@H]1SC [clindamycin-palmitate]
inactive: 1 nM -0.87% | 8.33 nM -2.61% | 100 nM -3.02% | 833.33 nM -0.74% | 10000 nM -3.94%

OC[C@H]1O[C@@H](n2cnc3c(NC4CCCC4)nc(Cl)nc32)[C@H](O)[C@@H]1O [2-chloro-N6-cyclopentyladenosine]
inactive: 1 nM -3.44% | 8.33 nM 0.41% | 100 nM 2.9% | 833.33 nM 2.35% | 10000 nM -0.77%

O=c1cc[nH]c(=O)[nH]1 [uracil]
inactive: 1 nM -0.48% | 8.33 nM 2.2% | 100 nM 2.09% | 833.33 nM 1.66% | 10000 nM -2.12%

C[C@]12CC[C@H](O)CC1=CC[C@@H]1[C@@H]2CC[C@]2(C)C(n3cnc4ccccc43)=CC[C@@H]12 [galeterone]
inactive: 1 nM -0.79% | 8.33 nM 0.99% | 100 nM 0.05% | 833.33 nM -5.02% | 10000 nM -6.94%

CCN(CC)CCO[C@H]1CC[C@@]2(C)C(=CC[C@@H]3[C@@H]2CC[C@]2(C)C(=O)CC[C@@H]32)C1
active: 10000 nM 19.6%
inactive: 1 nM 1.95% | 8.33 nM 2.95% | 100 nM 1.19% | 833.33 nM 3.83%

NCCCCN [putrescine]
inactive: 1 nM 2.4% | 8.33 nM 3.44% | 100 nM -0.12% | 833.33 nM 4.47% | 10000 nM 0.82%

CS(=O)(=O)c1ccc([C@@H](O)[C@@H](CF)NC(=O)C(Cl)Cl)cc1 [florfenicol]
inactive: 1 nM -5.27% | 8.33 nM -3.73% | 100 nM -3.16% | 833.33 nM 0.63% | 10000 nM -0.52%

N#Cc1ccc(Oc2ccc3c(c2)COB3O)cc1 [crisaborole]
inactive: 1 nM 0.74% | 8.33 nM 0.97% | 100 nM 1.46% | 833.33 nM -0.75% | 10000 nM 4.65%

O=C(O)COc1cccc(-c2ocnc2-c2nc(-c3ccccc3)c(-c3ccccc3)o2)c1
inactive: 1 nM -0.58% | 8.33 nM 0.52% | 100 nM 0.7% | 833.33 nM 0% | 10000 nM 3.01%

CCOc1cc(C(=O)N2CCC(N3CCN(C)CC3)CC2)ccc1Nc1ncc2c(n1)N(C1CCCC1)c1ccccc1C(=O)N2C
inactive: 1 nM 0.46% | 8.33 nM 1.68% | 100 nM -0.44% | 833.33 nM -1.7% | 10000 nM -0.04%

CC(C)Nc1cccnc1N1CCN(C(=O)c2cc3cc(NS(C)(=O)=O)ccc3[nH]2)CC1 [delavirdine]
inactive: 1 nM -1.49% | 8.33 nM -0.85% | 100 nM 1.56% | 833.33 nM 1.65% | 10000 nM 2.87%

CCn1cc(C(=O)O)c(=O)c2cc(F)c(N3CCNCC3)nc21 [enoxacin]
inactive: 1 nM 4.58% | 8.33 nM 2.38% | 100 nM 0.25% | 833.33 nM -2.16% | 10000 nM 0.56%

OC[C@H]1NCC[C@@H](O)[C@@H]1O [fagomine]
inactive: 1 nM -1.09% | 8.33 nM 1.34% | 100 nM 1.02% | 833.33 nM 2.42% | 10000 nM 0.75%

Fc1ccc2nc(CCC#Cc3ccccn3)cn2c1 [dipraglurant]
inactive: 1 nM 0.01% | 8.33 nM 0.17% | 100 nM 0.87% | 833.33 nM 1.2% | 10000 nM 2.02%

CCOc1cn(-c2ccc(F)cc2C)nc1C(=O)Nc1ccc(Oc2ccnc3cc(OC)c(OC)cc23)c(F)c1
inactive: 1 nM -0.58% | 8.33 nM -1.4% | 100 nM -1.89% | 833.33 nM 0.24% | 10000 nM -1.4%

From the supplement of paper PMC13380429
